Several values for one entry are separate records, joined by “and”; a condition that tells them apart may be missing. Identical values can stand only once. Among all 5,500 compounds or so, about 2,000 (36%) were called active. Another 18% or so got no clear call; they are omitted. No stated cut-off is given here; in the data, active means normalized growth mostly below about 0.91 (no sharp cut-off); inconclusive means no clear call, values can overlap the other calls; inactive means mostly above about 0.92. The list shows a part of the results.
Assay: chemical genetic growth profiling, strain panel (AID 1159580);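 further: tested at 20 µM; growth read once vehicle control cultures reached saturation at 30 °C; 1 = growth at the plate median or of vehicle wells; lower values mean less growth of the strain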
Conditions: S. cerevisiae deletion strains, growth OD

Measured: normalized growth

C1N2CN3CN1CN(C2)C3
inactive: locus YAL013W, strain DEP1, active compounds read low 0.975 | locus YAL021C, strain ccr4, active compounds read low 0.986 | locus YAL026C, strain drs2, active compounds read low 1 | locus YAL030W, strain snc1, active compounds read low 0.993 | locus YBL061C, strain skt5, active compounds read low 0.991 | locus YBR009C, strain hhf1, active compounds read low 1.03 | locus YBR021W, strain FUR4, active compounds read low 1.06 | locus YBR023C, strain chs3, active compounds read low 0.984 | locus YBR171W, strain sec66, active compounds read low 0.991 | locus YBR229C, strain ROT2, active compounds read low 0.949 | locus YBR231C, strain swc5, active compounds read low 1 | locus YBR279W, strain paf1, active compounds read low 0.985 | locus YCL011C, strain gbp2, active compounds read low 0.986 | locus YCL016C, strain dcc1, active compounds read low 0.961 | locus YCL029C, strain bik1, active compounds read low 0.977 | locus YCL061C, strain MRC1, active compounds read low 0.987 | locus YCL069W, strain vba3, active compounds read low 1 | locus YCR088W, strain abp1, active compounds read low 0.982 | locus YDL005C, strain med2, active compounds read low 0.999 | locus YDL035C, strain GPR1, active compounds read low 0.989 | locus YDL040C, strain nat1, active compounds read low 0.996 | locus YDL074C, strain BRE1, active compounds read low 0.972 | locus YDL101C, strain DUN1, active compounds read low 0.955 | locus YDL134C, strain PPH21, active compounds read low 0.983 | locus YDL185W, strain tfp1, active compounds read low 0.951 | locus YDL192W, strain arf1, active compounds read low 0.972 | locus YDR001C, strain nth1, active compounds read low 0.994 | locus YDR069C, strain doa4, active compounds read low 1.03 | locus YDR101C, strain arx1, active compounds read low 0.977 | locus YDR137W, strain rgp1, active compounds read low 0.985 | locus YDR150W, strain NUM1, active compounds read low 0.972 | locus YDR159W, strain sac3, active compounds read low 1.04 | locus YDR162C, strain NBP2, active compounds read low 0.954 | locus YDR195W, strain ref2 1.01 | locus YDR297W, strain sur2, active compounds read low 0.986 | locus YDR318W, strain mcm21, active compounds read low 0.98 | locus YDR334W, strain swr1, active compounds read low 0.974 | locus YDR335W, strain msn5, active compounds read low 0.997 | locus YDR388W, active compounds read low 0.976 | locus YDR392W, strain spt3, active compounds read low 0.923 | locus YDR502C, strain sam2, active compounds read low 0.966 | locus YEL003W, strain gim4, active compounds read low 1 | locus YEL037C, strain rad23, active compounds read low 0.982 | locus YEL061C, strain CIN8 (second series), active compounds read low 0.978 | locus YEL061C, strain CIN8, active compounds read low 0.983 | locus YER015W, strain faa2, active compounds read low 0.988 | locus YER016W, strain bim1, active compounds read low 0.999 | locus YER110C, active compounds read low 0.975 | locus YER111C, strain swi4, active compounds read low 0.978 | locus YER155C, strain BEM2 (second series), active compounds read low 0.991 | locus YER155C, strain BEM2, active compounds read low 0.982 | locus YER167W, strain BCK2, active compounds read low 0.984 | locus YFR010W, strain ubp6, active compounds read low 0.988 | locus YGL078C, strain dbp3, active compounds read low 0.942 | locus YGL086W, strain mad1, active compounds read low 0.991 | locus YGL167C, strain pmr1, active compounds read low 0.992 | locus YGL173C, strain kem1, active compounds read low 0.994 | locus YGL227W, strain vid30, active compounds read low 1 | locus YGL240W, strain doc1, active compounds read low 0.999 | locus YGL248W, strain PDE1, active compounds read low 0.973 | locus YGL253W, strain hxk2, active compounds read low 0.998 | locus YGR078C, strain PAC10, active compounds read low 0.973 | locus YGR135W, strain pre9, active compounds read low 0.934 | locus YGR229C, strain SMI1, active compounds read low 0.966 | locus YGR252W, strain gcn5, active compounds read low 1.12 | locus YHR013C, strain ard1, active compounds read low 0.95 | locus YHR027C, strain rpn1, active compounds read low 0.99 | locus YHR030C, strain SLT2, active compounds read low 0.99 and 0.968 | locus YHR079C, strain IRE1 (second series), active compounds read low 0.974 | locus YHR079C, strain IRE1, active compounds read low 0.929 | locus YHR094C, strain hxt1, active compounds read low 0.976 | locus YHR129C, strain ARP1, active compounds read low 0.978 | locus YHR142W, strain chs7, active compounds read low 0.973 | locus YHR200W, strain rpn10, active compounds read low 0.975 | locus YIL066C, strain RNR3, active compounds read low 0.984 | locus YIL073C, strain SPO22, active compounds read low 0.895 | locus YIL125W, strain kgd1, active compounds read low 0.979 | locus YIR030C, strain dcg1, active compounds read low 0.976 | locus YJL092W, strain hpr5, active compounds read low 0.982 | locus YJL095W, strain BCK1 (second series), active compounds read low 0.986 | locus YJL095W, strain BCK1, active compounds read low 0.988 and 0.948 | locus YJL115W, strain asf1, active compounds read low 0.985 | locus YJL129C, strain trk1, active compounds read low 0.979 | locus YJL134W, strain LCB3, active compounds read low 0.98 | locus YJL154C, strain vps35, active compounds read low 0.991 | locus YJL164C, strain tpk1, active compounds read low 0.99 | locus YJL166W, strain qcr8, active compounds read low 0.964 | locus YJL168C, strain set2, active compounds read low 0.985 | locus YJL187C, strain SWE1 (second series), active compounds read low 0.975 | locus YJL187C, strain SWE1, active compounds read low 0.988 | locus YJR043C, strain POL32, active compounds read low 0.997 | locus YJR066W, strain TOR1, active compounds read low 0.987

Reference: PubChem BioAssay AID1159580 (chemical genetic matrix, 2015)
